# Screens as filed in PubChem BioAssay.
# In the library only some 12% were active in any assay of this set; here they are far more common.
# L3MBTL1 inh: blocks human L3MBTL1; AlphaScreen L3MBTL1–H3K9me1 peptide binding; AID 485360; 230,000 tested, 0.66% active; Potency, µM (doses to about 57.1 µM), for the others: top-dose activity, negative = inhibition, hits mostly inhibitors; note: % is set by controls: 0 for no effect and ±100 for the full control effect; nearly all actives have a fitted effect of over 60% in size
# Target sequence (Q9Y468 whole entry, looked up): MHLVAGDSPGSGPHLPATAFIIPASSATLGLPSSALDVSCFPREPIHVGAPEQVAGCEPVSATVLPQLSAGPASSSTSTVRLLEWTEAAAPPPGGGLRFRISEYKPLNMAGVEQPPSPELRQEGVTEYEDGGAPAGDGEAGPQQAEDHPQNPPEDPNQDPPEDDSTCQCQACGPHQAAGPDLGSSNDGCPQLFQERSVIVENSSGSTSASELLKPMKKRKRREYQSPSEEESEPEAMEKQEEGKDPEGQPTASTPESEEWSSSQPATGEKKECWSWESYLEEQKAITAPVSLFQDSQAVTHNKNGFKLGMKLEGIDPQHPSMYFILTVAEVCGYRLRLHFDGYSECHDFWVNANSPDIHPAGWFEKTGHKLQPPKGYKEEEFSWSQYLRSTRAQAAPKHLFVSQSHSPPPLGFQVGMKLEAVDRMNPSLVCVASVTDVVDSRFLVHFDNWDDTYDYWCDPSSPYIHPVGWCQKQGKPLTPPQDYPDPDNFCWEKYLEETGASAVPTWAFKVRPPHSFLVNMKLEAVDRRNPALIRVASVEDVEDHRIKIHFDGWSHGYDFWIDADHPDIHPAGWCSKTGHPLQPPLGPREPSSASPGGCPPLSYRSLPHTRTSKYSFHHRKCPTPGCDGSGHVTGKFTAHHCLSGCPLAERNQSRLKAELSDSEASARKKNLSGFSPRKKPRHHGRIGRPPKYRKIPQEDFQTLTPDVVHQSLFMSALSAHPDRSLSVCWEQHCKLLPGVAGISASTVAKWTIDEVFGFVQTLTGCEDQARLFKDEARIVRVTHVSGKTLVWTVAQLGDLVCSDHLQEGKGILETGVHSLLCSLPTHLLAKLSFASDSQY
#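 Displacement of a biotinylated histone H3(1-15) peptide monomethylated at Lys9 (75 nM) from L3MBTL1 (50 nM) was measured by AlphaScreen after a 30 min room-temperature compound incubation; cefsulodin titration served as intraplate control.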
# HP1b chromo inh: HP1-beta chromodomain-methylated histone interaction inhibition; P83916; AlphaScreen HP1-beta / biotin-H3K9me3 peptide binding; Potency, µM (highest dose often 114 µM), for inactives: top-dose activity change, negative = inhibition, usual class: inhibitors; 390,000 tested, 0.56% active; note: nearly all actives have a fitted effect of over 70% in size
#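 HP1-beta protein (50 nM final) preincubated 30 min at room temperature with biotinylated H3(1-18)K9me3 peptide (50 nM) in PBS pH 7.4, 0.01% Tween-20, then compound added for 30 min. AlphaScreen streptavidin donor/nickel chelate acceptor beads (10 ug/mL final), 30 min dark, luminescence read.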
# G9a block: inhibitors of human histone lysine methyltransferase G9a; Q96KQ7; G9a H3K9 monomethylation, AlphaScreen, 2 h; Potency, µM (highest dose often 102 µM), for the others: top-dose activity, negative = inhibition, usual class: inhibitors; 350,000 tested, 8.8% active; AID 504332; note: % is set by controls: 0 for no effect and ±100 for the full control effect; nearly all actives have a fitted effect of over 75% in size
#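 Step 1: enzyme (final 20 nM) with compound, 15 min RT. Step 2: substrate peptide 500 nM and SAM 20 uM, 2 h RT. Step 3: anti-H3K9me1 antibody and AlphaScreen beads, 10 min, then plate read.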
# JMJD2A Tudor: JMJD2A Tudor domain (human) inhibition | O75164 | AlphaScreen JMJD2A-Tudor / H3K4me3 peptide binding | Potency, µM (titrated, usually from 114 µM), for inactives: top-dose activity change, negative = inhibition, most hits filed as inhibitors | 390,000 tested, 4.4% active | AID 504339; note: % is set by controls: 0 for no effect and ±100 for the full control effect; nearly all actives have a fitted effect of over 50% in size
# Sfp inh: Sfp phosphopantetheinyl transferase inhibition | 310,000 tested, 3.5% active | Potency, µM, for the others: largest response in the series, negative = inhibition, actives largely listed as inhibitors | Biochemical Sfp PPTase activity, qHTS | Q9F4F7 | AID 1490;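 note: the enzyme is Sfp with the accession as filed and its product quenches rhodamine fluorescence; 0% = enzyme reaction without inhibitor and -100% = no enzyme wells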
#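 Buffer: 50 mM Hepes-Na pH 7.6, 10 mM MgCl2, 0.01% Nonidet P-40, 0.01% BSA. Enzyme 15 nM, pre-exposed to compound 15 min; substrates then added and fluorescence change tracked over 30 min.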
# BAZ2B inh: inhibitors of human BAZ2B bromodomain; Q9UIF8; AlphaScreen BAZ2B-H3K14Ac peptide displacement; Potency, µM (series often up to 114 µM), without a hit: at the top dose activity change, negative = inhibition, hits mostly inhibitors; 360,000 tested, 4.4% active; AID 504333; note: % is set by controls: 0 for no effect and ±100 for the full control effect; nearly all actives have a fitted effect of over 60% in size
#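 BAZ2B 50 nM plus b-H3(5-23)K14Ac 50 nM, PBS pH 7.4/0.01% Tween-20, 30 min RT; compound added (max 110 uM), 30 min RT; streptavidin donor/Ni-chelate acceptor beads 10 ug/mL final, 20 min dark; AlphaScreen read.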
# Starred values were filed as active, the others as inactive; ? = inconclusive; / = no result given; [ ] = dose if it differs, or a comment. Calls come from the whole dose curve; as a rule, active = well fitted curve in the direction sought with a large enough effect; inconclusive = small, poorly fitted or top-dose-only effect, or another doubt; inactive = no such curve, though single readings can be large; an effect the other way counts as inactive or inconclusive. Potency is the fitted concentration of half-maximal effect.
SMILES,L3MBTL1 inh,HP1b chromo inh,G9a block,JMJD2A Tudor,Sfp inh,BAZ2B inh
Cc1ccc(C2CC2C(=O)NNC(=S)Nc2ccc(Cl)cc2)cc1 (stereo unspecified),4%,-18%,25µM*,-28%,-5%,-8%
CN(C)Cc1ccccc1-c1cc(-n2ccnc2)ncn1,/,/,/,/,50µM*,/
COc1ccc(OC)c(NC(=S)N(CCc2c(C)[nH]c3ccccc23)Cc2cccs2)c1,-6%,8%,56µM*,?,14%,?
COC(=O)[C@H](C)NC(=O)NCCC1=CCCCC1,-13%,7%,8%,71µM*,12%,-12%
CCCCn1c(C23CC4CC(CC(C4)C2)C3)n[nH]c1=S,-10%,-10%,/,32µM*,-15%,-34%
CC(=O)Cn1cnc2c(sc3nc(C)cc(C)c32)c1=O,-2%,25%,2%,-13%,9%,-15%
Cc1nn(C)c2c1c(-c1ccccc1)cc(=O)n2Cc1ccccc1Cl,/,46%,74%[59 µM],29%,/,38%
CCOC(=O)Cc1ccc(NC(=O)Nc2cccc(OCc3cc(=O)n4cc(C)ccc4n3)c2)cc1,/,26%[57 µM],13%[59 µM],2%,/,9%
CCn1nnc(C(=O)O)c1C(=O)O,7%,0%,?,20µM*,1%,?
CCOC(=O)c1ccccc1NC(=O)CN1CCCN(Cc2cccc(Cl)c2)S1(=O)=O,/,36%,-6%[59 µM],-6%,/,-1%
O=C(COC(=O)c1cc([N+](=O)[O-])ccc1NCCO)Nc1cccc(S(=O)(=O)N2CCCC2)c1,-11%,-19%,45µM*,?,/,-7%
Cc1ccc(CNC(=O)C2CCN(C(=O)c3cnn(-c4ccccc4)c3-n3cccc3)CC2)cc1,/,14%,-5%[59 µM],-14%,/,-25%
Cc1cc(C)n(-c2nc(NC(C)C)nc(NC(C)(C)C)n2)n1,/,26%[57 µM],/,-23%[57.1 µM],/,/
COc1ccccc1-c1n[nH]c(=S)n1-c1ccccc1,-4%,37%,2.5µM*,7.9µM*,-13%,-27%
Cc1c(N2C(=O)/C(=C/C3CC=CCC3)SC2=S)c(=O)n(-c2ccccc2)n1C (stereo unspecified),/,-23%,-48%[12.7 µM],-17%,45µM*,?
COc1ccc(C(=O)NC(=S)N2CCN(c3ccccc3OC)CC2)cc1OC,/,32%,/,-8%,?,?
CCCOC(=O)CSC1=C(C#N)C(c2ccccc2OCC)C(C#N)C(=O)N1 (stereo unspecified),-10%,?,?,-31%,-3%,50µM*
CC1(C)C2CCC(C2)C1(C)NC(=O)CN1CCCC1 (stereo unspecified),-3%,-35%,5µM*,28µM*,-18%,?
C=N[C@H](C(=O)N[C@@H]1C(=O)N2[C@@H]1SC(C)(C)[C@@H]2C(=O)O)c1ccccc1,/,/,35%[21.5 µM],/,12%,/
N#Cc1c(NC(=O)c2cc3nc(-c4ccc(Br)cc4)cc(C(F)(F)F)n3n2)sc2c1CCCC2,/,-10%,10µM*,-11%,/,4%
CCOC(=O)CCS(=O)(=O)c1nc(-c2ccccc2)cc(C(F)(F)F)n1,5%[11.4 µM],68%,2.8µM*,-7%,10µM*,-4%
CCCCn1nnnc1SCC(=O)Nc1ccc(N(C)C)cc1,/,-16%,45µM*,?,-4%,-38%
Cc1ccc(C(c2sc3nc(C)nn3c2O)N2CCN(C(=O)c3ccco3)CC2)cc1 (stereo unspecified),0%,19%,5%[59 µM],-13%,5%,-5%
Cc1ccc2nc(NC(=O)C3CC(=O)N(Cc4ccco4)C3)sc2c1 (stereo unspecified),4%,12%,-50%,-20%,13%,-37%
